“And” between values parts separate entries of the source, which are not always exact repeats. Identical values can stand only once. Inconclusive results are not listed. The source made the active and inactive calls. Unless noted, calls come from the whole dose curve; as a rule, active = well fitted curve in the direction sought with a large enough effect in the repeat runs; inconclusive = weak or mixed curves; inactive = no such curve, though single readings can be large; an effect the other way counts as inactive or inconclusive.
What was measured:
[1] = qHTS assay to identify small molecule agonists of the estrogen receptor beta (ER-beta) signaling pathway - cell viability counter screen (AID 1259380); note: nearly all actives have a fitted effect of over 30% in size; note: potency is the fitted concentration of half-maximal effect
Outline: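 Cell viability counter screen: CellTiter-Glo luminescence (30 min, room temperature) measured in the same wells as the beta-lactamase readout, after 16 hr compound exposure at 37C of ER-beta-bla HEK293T cells in 2% charcoal-stripped FBS medium.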

[2] = molecular target: Androgen receptor (Homo sapiens) (UniProt P10275); assay: qHTS assay to identify small molecule agonists of the androgen receptor (AR) signaling pathway in the presence of an antagonist (AID 1259381; calls by dose curve; note: nearly all actives have a fitted effect of over 15% in size; note: potency is the fitted concentration of half-maximal effect)
Outline: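 Agonist-mode confirmation run against 3.0 uM final nilutamide: compounds titrated at 15 concentrations onto MDA-kb2 MMTV-luciferase reporter cells. Luminescence measured with ONE-Glo following 16 hr incubation, 37C, 0% CO2.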

[3] = qHTS assay to identify small molecule antagonists of the estrogen receptor beta (ER-beta) signaling pathway - cell viability counter screen (AID 1259382); note: nearly all actives have a fitted effect of over 55% in size; note: potency is the fitted concentration of half-maximal effect
Outline: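 Cytotoxicity was measured in the same wells by CellTiter-Glo luminescence after 30 min at room temperature. Cells were ER-beta-bla HEK293T in charcoal-stripped serum, given compound together with 1 nM E2 and incubated 16 h at 37C.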

[4] = qHTS assay to identify small molecule agonists or antagonists of the thyroid stimulating hormone receptor (TSHR) signaling pathway - wild type cell line counter screen (AID 1259384; calls by dose curve)
Outline: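 Wild-type Hek293 cells, 800/well, 18 h at 37C, then compound with Ro20-1724 for 30 min RT. cAMP by HTRF (cAMP-d2/anti-cAMP cryptate), 1 h RT, fluorescence read. 15 concentrations, triplicates.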

[5] = qHTS assay to identify small molecule agonists of the estrogen receptor alpha (ER-alpha) signaling pathway in the presence of an antagonist - cell viability counter screen (AID 1259386); note: nearly all actives have a fitted effect of over 30% in size; note: potency is the fitted concentration of half-maximal effect
Outline: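 Compounds tested at 15 concentrations for 22 h at 37C alongside 10.0nM (final) ICI-182,780 antagonist, in VM7Luc4E2 cells grown in phenol red-free, charcoal-stripped medium. Viability read by CellTiter-Fluor fluorescence after 1 h reagent incubation.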

[6] = molecular target: Progesterone receptor (Homo sapiens) (UniProt P06401); assay: qHTS assay to identify small molecule agonists of the progesterone receptor (PR) signaling pathway (AID 1346784; calls by dose curve; note: nearly all actives have a fitted effect of over 30% in size)
Outline: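 Cells (PR-UAS-bla HEK 293T, GripTite) were plated in assay medium containing 2% charcoal-stripped FBS and incubated 6 hr. Test compounds in DMSO were added for 16 hr at 37C. FRET substrate was then loaded for 2 hr at room temperature before fluorescence reading.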

[7] = qHTS assay to identify small molecule antagonists of the TGF-beta/Smad signaling pathway - cell viability counter screen (AID 1346824); note: nearly all actives have a fitted effect of over 50% in size
Outline: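 SBE-bla HEK 293T cells, incubated overnight, then compound plus 0.25 ng/mL TGF-beta1 (stock added) for 5 hr at 37 C. Viability was read in the same wells by CellTiter-Glo luminescence after 30 min at room temperature.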

[8] = qHTS assay to identify small molecule agonists of the TGF-beta/Smad signaling pathway - cell viability counter screen (AID 1346829); note: top concentration of the series differs between compounds; nearly all actives have a fitted effect of over 45% in size
Outline: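 Same-well cytotoxicity: CellTiter-Glo added after the 2 hr room-temperature beta-lactamase substrate step, luminescence measured 30 min later; cells had 5 hr of compound at 37 C.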

[9] = qHTS assay to identify small molecule agonists of the TGF-beta/Smad signaling pathway (AID 1346859; active = well fitted activation curve with a large enough effect in the signal ratio in the repeat runs, not every such curve was filed as active; the % refers to the signal ratio; note: series mostly up to about 77 µM)
Outline: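 Reporter line: HEK 293T with stably integrated SBE-controlled beta-lactamase. Compound exposure lasts 5 hr at 37 C and 5% CO2; substrate loading follows for 2 hr at room temperature, with emission read at 460 and 530 nm.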

[10] = molecular target: Thyrotropin-releasing hormone receptor (Homo sapiens) (UniProt P34981); assay: qHTS assay to identify small molecule antagonists of the thyrotropin-releasing hormone receptor (TRHR) signaling pathway (AID 1346877; active = well fitted inhibition curve with a large enough effect in the repeat runs, not every such curve was filed as active; note: potency is the fitted concentration of half-maximal effect)
Outline: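 Antagonist mode: after a 5 min room-temperature compound exposure, cells were stimulated with 1 nM (final) TRH. Dye-loaded TRHR-HEK293 cells were used, and calcium-dependent fluorescence was followed for 3 min, with 15-point titrations run in triplicate.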

[11] = molecular target: Thyrotropin-releasing hormone receptor (Homo sapiens) (UniProt P34981); assay: qHTS assay to identify small molecule agonists of the thyrotropin-releasing hormone receptor (TRHR) signaling pathway (AID 1346891; calls by dose curve; note: potency is the fitted concentration of half-maximal effect;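 for activation: HEK293 cells expressing TRHR with calcium dye readout; series mostly up to about 58 µM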)
Outline: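 Cells: TRHR-Hek293, seeded and incubated 18 h. Dye loading: 2 h at 37 °C. Compound added from DMSO stock by pin tool. Read-out: kinetic calcium fluorescence over 3 min.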

[12] = qHTS assay to identify small molecule agonists of the androgen receptor (AR) signaling pathway in the presence of an antagonist - cell viability counter screen (AID 1259379); note: nearly all actives have a fitted effect of over 25% in size; note: potency is the fitted concentration of half-maximal effect
Outline: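 Cytotoxicity counter-screen run in the same wells as the nilutamide-challenged (3.0 µM final) AR agonist assay in MDA-kb2 cells. Compounds tested at 15 concentrations for 16 h, 37 °C without CO2; CellTiter-Fluor fluorescence read.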

[13] = molecular target: Estrogen receptor (Homo sapiens) (UniProt P03372); assay: qHTS assay to identify small molecule agonists of the estrogen receptor alpha (ER-alpha) signaling pathway in the presence of an antagonist (AID 1259383; calls by dose curve; note: top concentration of the series differs between compounds; nearly all actives have a fitted effect of over 15% in size)
Outline: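 Agonist-mode confirmation run in the presence of 10.0nM (final) ICI-182,780 antagonist. The reporter was ERE-driven luciferase in VM7Luc4E2 cells, grown in charcoal-stripped serum. Cells were exposed to 15-concentration compound series for 22hr, then ONE-Glo luminescence was read.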

[14] = molecular target: Thyrotropin receptor (Homo sapiens) (UniProt P16473); assay: qHTS assay to identify small molecule antagonists of the thyroid stimulating hormone receptor (TSHR) signaling pathway (AID 1259385; calls by dose curve; note: nearly all actives have a fitted effect of over 20% in size; note: potency is the fitted concentration of half-maximal effect)
Outline: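 TSHR-HEK293 cells (800/well) plated 18 h, then compounds with Ro20-1724 and TSH at 1.5 ng/mL final, 30 min at room temperature. cAMP quantified by HTRF (cAMP-d2/anti-cAMP-cryptate, 1 h); 15 concentrations in triplicate.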

[15] = molecular target: Progesterone receptor (Homo sapiens) (UniProt P06401); assay: qHTS assay to identify small molecule antagonists of the progesterone receptor (PR) signaling pathway (AID 1346795; active = well fitted inhibition curve with a large enough effect in the signal ratio in the repeat runs, not every such curve was filed as active; the % refers to the signal ratio; note: potency is the fitted concentration of half-maximal effect)
Outline: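 Antagonist mode: compounds tested against 1 nM (final) promegestone stimulation in HEK293T cells expressing PR-UAS-bla reporter, 16 hr at 37C, 5% CO2; beta-lactamase activity detected via B/G FRET substrate after 2 hr at room temperature.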

[16] = qHTS assay to identify small molecule antagonists of the progesterone receptor (PR) signaling pathway - cell viability counter screen (AID 1346798); note: nearly all actives have a fitted effect of over 50% in size; note: potency is the fitted concentration of half-maximal effect
Outline: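 Counter screen for cytotoxicity: viability of PR-UAS-bla HEK293T cells was measured with CellTiter-Glo luminescence following 16 hr compound exposure in the presence of R5020.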

[17] = Human pregnane X receptor (PXR) small molecule agonists, qHTS cell viability counter screen (AID 1346977); note: nearly all actives have a fitted effect of over 50% in size; note: potency is the fitted concentration of half-maximal effect
Outline: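 Cytotoxicity counter screen run in the same wells as the PXR luciferase assay, using PXR-Luc HepG2 cells in charcoal-stripped serum medium. Viability: CellTiter-Fluor fluorescence after 24hr compound treatment.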

[18] = qHTS assay to identify small molecule agonists of the progesterone receptor (PR) signaling pathway - cell viability counter screen (AID 1346799; calls by dose curve; note: nearly all actives have a fitted effect of over 45% in size; note: potency is the fitted concentration of half-maximal effect)
Outline: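 Cells (PR-UAS-bla HEK293T) are plated at 3,000/well in 2% charcoal-stripped FBS medium, rested 6 hr, dosed and incubated 16 hr at 37C. CellTiter-Glo is then added and luminescence measured after 30 min at room temperature.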

Measured: Potency

Thyrotropin receptor (Homo sapiens), sequence (P16473 whole entry, looked up): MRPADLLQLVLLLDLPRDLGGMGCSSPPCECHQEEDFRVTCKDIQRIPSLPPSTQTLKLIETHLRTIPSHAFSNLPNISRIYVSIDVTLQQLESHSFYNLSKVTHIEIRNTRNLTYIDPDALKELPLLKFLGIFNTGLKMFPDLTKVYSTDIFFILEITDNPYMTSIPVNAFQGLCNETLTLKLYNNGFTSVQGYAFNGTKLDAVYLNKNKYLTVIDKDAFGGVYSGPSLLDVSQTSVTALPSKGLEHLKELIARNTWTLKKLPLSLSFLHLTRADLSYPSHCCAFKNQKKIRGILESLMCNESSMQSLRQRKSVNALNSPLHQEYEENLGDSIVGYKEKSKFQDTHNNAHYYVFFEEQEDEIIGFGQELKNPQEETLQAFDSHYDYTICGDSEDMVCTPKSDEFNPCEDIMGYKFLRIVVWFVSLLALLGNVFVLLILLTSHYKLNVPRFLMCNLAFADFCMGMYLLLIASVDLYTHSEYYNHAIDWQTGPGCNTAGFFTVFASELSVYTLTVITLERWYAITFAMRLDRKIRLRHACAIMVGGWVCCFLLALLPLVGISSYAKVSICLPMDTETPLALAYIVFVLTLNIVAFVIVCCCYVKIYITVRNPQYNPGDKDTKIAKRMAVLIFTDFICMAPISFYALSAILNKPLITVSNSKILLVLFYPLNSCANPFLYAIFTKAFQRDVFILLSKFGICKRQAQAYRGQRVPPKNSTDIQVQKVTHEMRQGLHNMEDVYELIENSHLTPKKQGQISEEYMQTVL
Progesterone receptor (Homo sapiens), sequence (P06401 whole entry, looked up): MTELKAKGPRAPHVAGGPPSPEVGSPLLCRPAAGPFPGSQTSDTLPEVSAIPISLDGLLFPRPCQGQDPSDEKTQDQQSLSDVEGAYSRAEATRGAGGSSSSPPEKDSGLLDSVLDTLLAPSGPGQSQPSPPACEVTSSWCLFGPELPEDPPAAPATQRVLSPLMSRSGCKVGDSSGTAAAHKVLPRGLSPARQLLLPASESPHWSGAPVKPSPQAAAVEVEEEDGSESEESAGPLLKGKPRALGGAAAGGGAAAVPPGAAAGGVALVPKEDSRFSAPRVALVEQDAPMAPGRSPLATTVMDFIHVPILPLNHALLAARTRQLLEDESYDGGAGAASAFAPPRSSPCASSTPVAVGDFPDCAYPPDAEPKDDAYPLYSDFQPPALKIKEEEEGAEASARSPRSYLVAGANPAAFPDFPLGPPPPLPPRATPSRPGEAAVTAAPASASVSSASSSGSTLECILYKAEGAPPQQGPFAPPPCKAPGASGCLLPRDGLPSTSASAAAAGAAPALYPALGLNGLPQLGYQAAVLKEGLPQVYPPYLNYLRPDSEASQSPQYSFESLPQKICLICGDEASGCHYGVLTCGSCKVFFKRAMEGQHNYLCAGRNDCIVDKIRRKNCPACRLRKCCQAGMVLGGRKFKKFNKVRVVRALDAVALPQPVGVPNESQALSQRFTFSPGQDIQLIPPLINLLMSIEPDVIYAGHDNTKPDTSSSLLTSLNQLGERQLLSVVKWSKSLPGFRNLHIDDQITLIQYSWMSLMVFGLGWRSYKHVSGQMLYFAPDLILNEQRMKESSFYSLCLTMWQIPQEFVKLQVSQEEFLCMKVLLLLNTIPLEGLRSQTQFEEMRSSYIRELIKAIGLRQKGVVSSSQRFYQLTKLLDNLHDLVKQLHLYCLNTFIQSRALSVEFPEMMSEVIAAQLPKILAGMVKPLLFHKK
Estrogen receptor (Homo sapiens), sequence (P03372 whole entry, looked up): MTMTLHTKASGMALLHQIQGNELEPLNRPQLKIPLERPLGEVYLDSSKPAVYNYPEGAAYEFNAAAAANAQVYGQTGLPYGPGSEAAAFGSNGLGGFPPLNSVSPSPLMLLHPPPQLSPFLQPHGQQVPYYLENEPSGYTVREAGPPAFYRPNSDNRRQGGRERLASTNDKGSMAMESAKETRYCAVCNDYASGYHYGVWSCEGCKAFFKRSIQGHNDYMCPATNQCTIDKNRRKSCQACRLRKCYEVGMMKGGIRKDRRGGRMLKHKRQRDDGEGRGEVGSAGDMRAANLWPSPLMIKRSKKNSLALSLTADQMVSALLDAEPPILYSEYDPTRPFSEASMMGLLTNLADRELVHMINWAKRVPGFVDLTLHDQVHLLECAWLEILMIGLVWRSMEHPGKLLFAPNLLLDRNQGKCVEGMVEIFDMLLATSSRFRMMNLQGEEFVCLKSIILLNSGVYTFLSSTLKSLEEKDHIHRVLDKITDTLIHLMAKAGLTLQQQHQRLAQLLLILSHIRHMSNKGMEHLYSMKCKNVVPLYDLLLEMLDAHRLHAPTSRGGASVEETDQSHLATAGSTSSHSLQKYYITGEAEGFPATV
Androgen receptor (Homo sapiens), sequence (P10275 whole entry, looked up): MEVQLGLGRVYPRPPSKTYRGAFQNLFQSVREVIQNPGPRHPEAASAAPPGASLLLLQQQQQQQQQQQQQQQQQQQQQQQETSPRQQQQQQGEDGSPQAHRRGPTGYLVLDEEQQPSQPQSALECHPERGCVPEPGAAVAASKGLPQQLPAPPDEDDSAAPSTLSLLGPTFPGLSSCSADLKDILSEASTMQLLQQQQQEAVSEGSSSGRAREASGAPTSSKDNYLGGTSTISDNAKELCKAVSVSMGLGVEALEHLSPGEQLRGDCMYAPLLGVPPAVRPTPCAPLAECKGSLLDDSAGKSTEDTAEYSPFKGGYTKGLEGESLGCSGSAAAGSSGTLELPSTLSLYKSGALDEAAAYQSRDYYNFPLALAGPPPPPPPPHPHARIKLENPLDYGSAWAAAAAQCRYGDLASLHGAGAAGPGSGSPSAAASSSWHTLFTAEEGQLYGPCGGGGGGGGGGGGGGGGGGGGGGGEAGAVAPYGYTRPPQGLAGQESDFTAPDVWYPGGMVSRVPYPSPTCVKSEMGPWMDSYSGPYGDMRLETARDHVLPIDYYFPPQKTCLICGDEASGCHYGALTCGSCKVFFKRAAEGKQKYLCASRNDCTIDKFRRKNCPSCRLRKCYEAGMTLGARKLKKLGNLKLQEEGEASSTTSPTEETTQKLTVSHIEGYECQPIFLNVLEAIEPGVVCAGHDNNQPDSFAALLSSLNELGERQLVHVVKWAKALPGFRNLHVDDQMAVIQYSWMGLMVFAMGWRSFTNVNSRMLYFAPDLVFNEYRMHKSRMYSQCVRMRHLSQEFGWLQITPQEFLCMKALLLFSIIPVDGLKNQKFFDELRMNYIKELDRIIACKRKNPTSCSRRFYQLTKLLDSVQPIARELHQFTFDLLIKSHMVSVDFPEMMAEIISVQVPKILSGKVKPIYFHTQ
Thyrotropin-releasing hormone receptor (Homo sapiens), sequence (P34981 whole entry, looked up): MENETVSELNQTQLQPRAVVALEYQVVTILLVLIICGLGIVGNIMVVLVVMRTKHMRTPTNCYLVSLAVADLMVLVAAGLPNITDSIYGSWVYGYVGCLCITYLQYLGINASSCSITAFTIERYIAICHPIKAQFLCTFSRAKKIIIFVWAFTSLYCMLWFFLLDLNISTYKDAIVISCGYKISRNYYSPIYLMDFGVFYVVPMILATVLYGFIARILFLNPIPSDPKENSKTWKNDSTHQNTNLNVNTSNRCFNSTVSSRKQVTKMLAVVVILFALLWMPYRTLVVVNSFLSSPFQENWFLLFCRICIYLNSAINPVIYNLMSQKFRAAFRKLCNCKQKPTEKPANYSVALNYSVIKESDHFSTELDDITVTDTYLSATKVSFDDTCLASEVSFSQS

C[C@]12CC[C@H]3C(=CCc4cc(O)ccc43)[C@@H]1CCC2=O
active: [1] 27.3 µM | [2] 5.45 µM | [3] 30.6 µM
inactive: [4] | [5] | [6] | [7] | [8] | [9] | [10] | [11]

Oc1cc2ccccc2cc1O
inactive: [12] | [2] | [3] | [13] | [4] | [14] | [5] | [6] | [15] | [16] | [7] | [8] | [17]

CCCCCCOc1cc(C)c(O)c(C)c1C
active: [1] 55.1 µM | [14] 55.1 µM | [17] 61.9 µM
inactive: [13] | [4] | [8] | [9] | [10] | [11]

Clc1ccccc1CN1CCc2sccc2C1
inactive: [12] | [3] | [16] | [18] | [8] | [11]

CC(O)C#CC(C)O (configuration not stated)
inactive: [12] | [13] | [4] | [5] | [15] | [16] | [18] | [8] | [9] | [10] | [11]

O=C(NO)c1ccccc1
inactive: [12] | [2] | [4] | [8] | [9] | [11] | [17]

CCC1(c2cnc[nH]2)Cc2ccccc2C1
inactive: [12] | [5] | [16] | [18] | [7] | [8] | [9] | [10] | [11] | [17]

CN(C)CCCN1c2ccccc2Sc2ccc(C(F)(F)F)cc21
inactive: [13] | [4] | [5] | [6] | [7] | [8]
active: [1] 18.8 µM | [3] 18.8 µM | [14] 29.8 µM

CCN(CC)CCNc1ccc(CO)c2sc3ccccc3c(=O)c12
inactive: [13] | [7] | [9] | [10] | [11]
active: [1] 10.6 µM | [3] 11.9 µM | [5] 10.6 µM | [16] 15 µM | [18] 13.3 µM

O=C1OC(OC(=O)c2cccnc2Nc2cccc(C(F)(F)F)c2)c2ccccc21 (configuration not stated)
inactive: [12] | [2] | [4] | [5] | [6] | [15] | [16] | [18] | [7] | [8] | [9] | [17]

Nc1ccc2cc3ccc(N)cc3nc2c1
active: [1] 2.37 µM | [10] 33.8 µM | [11] 15.5 µM and 13.5 µM
inactive: [2] | [3] | [6] | [7] | [8]

CN(C)c1ccc(N=NS(=O)(=O)O)cc1
inactive: [2] | [6] | [7] | [9] | [10] | [11]
active: [12] 16.2 µM | [5] 38.6 µM | [17] 20.4 µM

Brc1ccccc1-c1ccccc1
inactive: [12] | [3] | [4] | [5] | [7] | [8] | [9] | [10] | [11] | [17]

CCCCCCCCCCCCCCNCCO
active: [1] 26.6 µM
inactive: [3] | [13] | [4] | [5] | [6] | [15] | [7] | [8] | [9] | [17]

O=Nc1ccc(NO)cc1
inactive: [1] | [3] | [13] | [5] | [6] | [16] | [18] | [7] | [8] | [9] | [10] | [11] | [17]

CCCCCCCC/C=C\CCCCCCCC(=O)N(C)CC(=O)O
inactive: [13] | [4] | [14] | [7] | [9] | [11] | [17]
active: [1] 54.5 µM | [3] 61.1 µM | [15] 24.3 µM | [18] 68.6 µM

C1CC(COCC2CO2)CCC1COCC1CO1 (configuration not stated)
inactive: [12] | [3] | [13] | [4] | [14] | [5] | [16] | [18] | [7] | [8] | [11] | [17]

O=C(c1ccccc1)c1cc(Cl)ccc1O
inactive: [12] | [13] | [5] | [6] | [7] | [8] | [9] | [10] | [11] | [17]

C[C@@]12C(=O)OC(=O)[C@]1(C)C1CCC2O1
active: [12] 5.96 µM | [15] 4.73 µM | [17] 0.266 µM
inactive: [13] | [5] | [6] | [8] | [9] | [10] | [11]

CCc1cccc(CC)c1NC(=O)C(=O)O
inactive: [12] | [2] | [3] | [13] | [4] | [14] | [5] | [6] | [15] | [16] | [18] | [7] | [8] | [9] | [11] | [17]

CC(CN(C)C)CN1c2ccccc2CCc2ccccc21 (configuration not stated)
inactive: [13] | [4] | [5] | [6] | [7] | [8] | [10]
active: [1] 26.6 µM | [3] 23.7 µM | [14] 29.8 µM | [16] 21.1 µM | [18] 16.8 µM | [17] 26.6 µM

CCO[Si](CCCSSSSCCC[Si](OCC)(OCC)OCC)(OCC)OCC
inactive: [13] | [5] | [6] | [15] | [16] | [7] | [8] | [11] | [17]
active: [1] 61.2 µM | [3] 54.5 µM

O=C(Oc1ccccc1)c1cccc(C(=O)Oc2ccccc2)c1
active: [2] 0.644 µM | [15] 25.7 µM
inactive: [12] | [3] | [4] | [14] | [5] | [10] | [11] | [17]

CCCC(CC)CCCCCCCN (configuration not stated)
inactive: [3] | [13] | [4] | [14] | [5] | [6] | [15] | [7] | [8] | [9] | [10] | [11] | [17]
active: [12] 62.6 µM | [18] 28 µM

Source: PubChem BioAssay (Tox21)
